Our source for the growth values is PubChem BioAssay (NCI).

The panel holds about 83,000 compounds, 20% with a hit somewhere; the sample as a whole holds those more often.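 Assay: single dose, 48 h. Readout: percent growth (0 = no net growth; negative = cell death). Active: <10.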 Values without a mark were called inactive. Calls of active or inactive are those of the source.

What all share (test): NCI-60 one-dose screen, 48 h (100 = growth as untreated, 0 = no growth, -100 = all killed)
What all share (conditions): 10 µM

For experiment [1], the system named is T-47D breast.
For experiment [2], the system named is BT-549 breast.
Experiment [3] deals with MDA-MB-435 melanoma.
For experiment [4], the system named is SW-620 colon.
The test system of experiment [5] is MCF7 breast.
In experiment [6] the test system is HCT-116 colon.
For experiment [7], the system named is HCC-2998 colon.
For experiment [8], the system named is KM12 colon.
Experiment [9] concerns MDA-MB-468 breast.

Consider `O=C(Cn1nc(-c2ccccc2)ccc1=O)NN1C(=O)c2ccccc2C1=O`, for which the growth was 96.2% in [1]; 110% in experiment [2]; 107% in experiment [3]; 115% in experiment [4]; 81.7% in experiment [5]; 106% in [6]. Besides, the values for the growth in experiment [7], in experiment [8] and in experiment [9] were 108%, 103% and 92.3%, respectively.

Take `COC1=C[C@]23CCC(=O)N2CCc2cc4c(cc2[C@@H]3[C@@H]1OC(=O)CCCC(C)C)OCO4`: the growth in [1] is 68.3%; in experiment [2], 85.4%; in experiment [3], 74.1%; in [4], 63%; in experiment [5] it was 1.77% (active); in experiment [6], 19.2%. In addition, the results for the growth in [7], in [8] and in [9] were 21.8%, 48.7% and 6.02% (active), respectively.

Turning to `COc1cc(C2CC(c3ccc(C)cc3)=Nc3c(N)nc(N)nc3N2)ccc1Oc1nc(Nc2ccc(F)cc2)nc(N(C)C)n1` (stereo not given), the growth is 64.5% in experiment [1]; 65.4% in [2]; 63.2% in experiment [3]; 58.8% in experiment [4]; 5.19% (active) in experiment [5]; 6.7% (active) in [6]. Besides, the growth in experiment [7] is 29.9%; in experiment [8], 52%; in experiment [9], 15.6%.

For the molecule `O=C(Cc1ccc2c(c1)CN(C1CCC(=O)NC1=O)C2=O)NCCc1ccccc1` (stereo not given), the growth in experiment [1] was 1.71% (active); in experiment [2], -37.2% (active); in experiment [3], 35%; in [4] it was 10.6%; in [5], 18.9%; in experiment [6], 70.8%. The growth in [7] was -11.4% (active); in experiment [8], 6.24% (active); in experiment [9], -46.1% (active).

Regarding `O=S(=O)(c1ccc(Cl)cc1)c1nc(-c2ccccc2)oc1S(=O)(=O)c1ccc(Cl)cc1`, the growth in experiment [1] was 78.8%; in [2] it was 142%; in experiment [3], 82.3%; in experiment [4], 46.8%; in [5], 36.3%; in experiment [6] it was 58.9%. The growth in [7] was 95.8%; in [8], 93.2%; in experiment [9], 76%.

Regarding `COc1ccc(C(=O)Nc2sc3c(c2C#N)CCC(=O)C3)cc1C(F)(F)F`, the growth was -51.2% (active) in experiment [1]; -58.3% (active) in experiment [2]; -21.7% (active) in [3]; -30.7% (active) in [4]; -10.1% (active) in experiment [5]; 0.735% (active) in experiment [6]. Besides, the growth in experiment [7] is 6.84% (active); in experiment [8], 10.4%; in experiment [9], -38.9% (active).

Regarding `O=C(c1ccc(Cl)cc1)C1[C@H](c2ccc(Br)cc2)[C@@H](c2ccccc2)NC12C(=O)Nc1ccc(Br)cc12` (stereo not given in full), the growth was -54% (active) in experiment [1]; -73.3% (active) in [2]; -88.8% (active) in [3]; -71.6% (active) in experiment [4]; -43.3% (active) in [5]; 1.39% (active) in [6]. In addition, the growth in [7] is -98.5% (active); in experiment [8] it was -50.8% (active); in experiment [9], -98.9% (active).

`O=C(CNc1nc(-c2ccccc2)cs1)Nc1cccc([N+](=O)[O-])c1`: the growth in experiment [1] is -49.9% (active); in [2], -73.1% (active); in experiment [3], -77.9% (active); in [4], -66.7% (active); in experiment [5], -81.6% (active); in [6], -34.2% (active). The figures for the growth in experiment [7], in [8] and in [9] were -99.8% (active), -44% (active) and -90.6% (active), respectively.

With `CC(=O)Nc1ccc(-n2cnc3cc(-c4ccc(NS(C)(=O)=O)cc4)ccc32)cc1`, the growth was 63.2% in experiment [1]; 75.4% in [2]; 51.7% in [3]; 71.5% in experiment [4]; 16.8% in experiment [5]; 33.9% in experiment [6]. In addition, the growth is 21.5% in experiment [7], 39.8% in experiment [8] and 54.6% in [9].

Turning to `CCNCCCn1c2c(c3cc(OC)c(OC)cc3c1=O)C(=O)c1cc3c(nc1-2)OCO3`, the growth in [1] is 31.6%; in experiment [2], 36.2%; in [3], -83.1% (active); in experiment [4], 38.7%; in experiment [5], -88.9% (active); in [6], -70.2% (active). For the same molecule, the results for the growth in [7], in [8] and in experiment [9] were 20%, 33.7% and -36.2% (active), respectively.

With `COc1ccsc1/C=N/NC(=O)c1[nH]c2ccc(Br)cc2c1-c1ccccc1`, the growth in [1] is -2.72% (active); in experiment [2], 13.8%; in experiment [3] it was 2.33% (active); in experiment [4], 18.4%; in experiment [5] it was 1.13% (active); in experiment [6] it was 0.361% (active). Besides, the growth was -5.18% (active) in experiment [7], -0.302% (active) in experiment [8] and -6.2% (active) in experiment [9].

With `CCOc1ccc(/C=N/NC(=O)Cn2nc(Cc3ccc([N+](=O)[O-])cc3)c3onc(C)c3c2=O)cc1`, the growth in [1] is 8.58% (active); in experiment [2] it was 55.2%; in experiment [3], 49.7%; in [4], 15.2%; in [5] it was 9.23% (active); in experiment [6], -26% (active). Also, the results for the growth in experiment [7], in [8] and in experiment [9] were 29%, 51.3% and -30.7% (active), respectively.

As for `N#Cc1c(Cl)nc(SCc2ccc(F)cc2)nc1-c1ccc(F)cc1`, the growth in experiment [1] was 66.8%; in experiment [2], 95.4%; in [3], 99.1%; in experiment [4] it was 98.6%; in experiment [5], 82.6%; in experiment [6], 81.5%. Further, the growth in experiment [7] is 111%; in [8] it was 91.6%; in experiment [9], 112%.

Regarding `CN1CCc2c(sc3ncnc(N/N=C/c4ccc5ccccc5c4)c23)C1`, the growth in [1] is 92.1%; in [2] it was 71.1%; in experiment [3] it was 72.5%; in experiment [4], 22.9%; in experiment [5] it was 20.7%; in experiment [6], -13.2% (active). Further, the growth in [7] was 73.8%; in experiment [8], 78.1%; in [9] it was 42%.

Take `Cc1ccc(F)cc1N/C=c1\s/c(=C(\C#N)C(=O)Nc2ccccc2)n(-c2ccccc2)c1=O`: the growth in experiment [1] was 76.7%; in experiment [2], 99.7%; in experiment [3] it was 98.5%; in experiment [4] it was 105%; in experiment [5], 38.8%; in experiment [6], 42%. Further, the figures for the growth in [7], in experiment [8] and in experiment [9] were 92.1%, 84.8% and 53%, respectively.
